# Reference: article PMC6919601, “Identification of Plasmodium dipeptidyl aminopeptidase allosteric inhibitors by high throughput screening” (PLoS ONE, 2019)
# Hit rate of the full screen: of about 110,000 compounds, about 230 (0.21%) showed an effect of 50% or more. The sample holds strong results, similar compounds and a random draw of the others, so the mix is not that of the screen.
# Target: DPAP1 (Plasmodium falciparum, UniProt Q8IIJ9)
# Assay: primary screen, percent inhibition; read by cleavage of a fluorogenic dipeptide substrate; higher = more effect of the substance
# Design: species or system P. falciparum D10 trophozoite lysates; single well
# 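Note: 30 min substrate incubation versus DMSO and 10 µM JCP410 controls.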
# DPAP1, sequence (Q8IIJ9 whole entry, looked up): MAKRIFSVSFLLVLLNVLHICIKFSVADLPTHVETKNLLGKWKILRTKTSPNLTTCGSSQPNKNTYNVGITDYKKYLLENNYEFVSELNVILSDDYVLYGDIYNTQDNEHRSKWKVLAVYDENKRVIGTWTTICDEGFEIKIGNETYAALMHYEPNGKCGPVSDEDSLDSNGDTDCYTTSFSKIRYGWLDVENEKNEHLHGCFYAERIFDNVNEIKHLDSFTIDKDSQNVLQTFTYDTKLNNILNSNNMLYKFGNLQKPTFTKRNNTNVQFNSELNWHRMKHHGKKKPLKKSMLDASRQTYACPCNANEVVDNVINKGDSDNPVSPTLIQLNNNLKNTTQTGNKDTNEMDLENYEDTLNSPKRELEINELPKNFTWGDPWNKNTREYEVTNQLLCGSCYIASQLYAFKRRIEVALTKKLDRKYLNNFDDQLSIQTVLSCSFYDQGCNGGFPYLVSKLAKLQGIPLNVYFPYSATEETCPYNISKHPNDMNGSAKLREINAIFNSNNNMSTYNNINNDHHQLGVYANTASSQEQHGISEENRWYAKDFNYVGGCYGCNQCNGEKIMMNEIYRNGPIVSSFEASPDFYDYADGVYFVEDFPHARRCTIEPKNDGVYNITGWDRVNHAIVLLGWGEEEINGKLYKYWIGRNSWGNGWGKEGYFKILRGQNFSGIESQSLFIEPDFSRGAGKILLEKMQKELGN
row,SMILES,% Inhibition @ 10 uM [%]
1,CCCCNC(=O)c1cc(-c2ccc(F)cc2)on1,4.5
2,O=C(NCc1ccccc1Br)C1CCCN(c2nnc(N3CCCC3=O)s2)C1 (centres unmarked),-4.68
3,CCOC(=O)c1cc(C)n(CC2CCC(C(=O)Nc3cccc(C)n3)CC2)c1C (centres unmarked),-0.943
4,CCCCCOc1ccc(C2NC(C(=O)O)CS2)cc1 (centres unmarked),-2.54
5,CCc1ccc(C2CC(=O)N3CN(Cc4ccccc4)CSC3=C2C#N)cc1 (centres unmarked),39.2
6,Cc1nn(-c2ccccc2)c2sc(-c3nnc(S)o3)cc12,64.9
7,O=C1CC(Sc2ccccn2)C(=O)N1c1ccc(Br)cc1 (centres unmarked),2.38
8,N#Cc1c(C(F)(F)F)cc(-c2cccs2)nc1SCC(=O)N1CCCCC1,87
9,CSc1nnc2c(n1)[nH]c1ccc(C)cc12,2.51
10,COc1ccc2cc3cc(C(=O)NCCCN4CCN(C)CC4)sc3nc2c1,1.22
11,CC(C)C(NS(=O)(=O)c1cccs1)C(=O)NCc1ccccc1Cl (centres unmarked),-4.07
12,CCCCC(=O)Nc1c(-c2ccccc2)nc2ccccn12,-3.19
13,CCOC(=O)c1cc(-c2ccccc2)n(CCC(=O)N2CCCC(C)C2)c1C (centres unmarked),1.2
14,Cc1cc(C(F)(F)F)nn1CC(=O)Nc1sc2c(c1C(N)=O)CCCCC2,54.5
15,Cc1sc2s[n+](CCCS(=O)(=O)O)c(C)c2c1C,-1.33
16,CC1=C(C(=O)OC2CCCC2)C(c2ccsc2)C2=C(O)CC(c3cccs3)CC2=N1 (centres unmarked),0.146
17,CCCC1CCc2c(sc(NC(=O)C3CCCO3)c2C(N)=O)C1 (centres unmarked),1.57
18,COc1ccc2cc3cc(C(=O)NCCN4CCc5ccccc5C4)sc3nc2c1,4.61
19,Cc1ccc(S(=O)(=O)Nc2nnc(C)s2)cc1,-1.77
20,NC(=O)C1CCCN(C2CCc3ccccc3C2)C1 (centres unmarked),-1.5
21,O=C(NCCc1c[nH]c2ccccc12)c1noc2c1COc1ccccc1-2,91.5
22,O=C(c1ccc(Br)cc1)N1CCN(c2ccc(F)cc2)CC1,0.815
23,O=C(CC1(O)C(=O)Nc2ccc(Br)cc21)c1ccc2ccccc2c1 (centres unmarked),4.03

row,SMILES,% Inhibition @ 10 uM [%]
1,CCN(CC)C1=NC(C(F)(F)F)(C(F)(F)F)N=C(c2ccc(OC)cc2)O1,-3.53
2,OCC(O)Cn1c2ccccc2c2ccccc21 (centres unmarked),1.44
3,Cn1cc(Br)c(C(=O)Nc2sc3c(c2C(N)=O)CCCCC3)n1,51.9
4,S=c1[nH]c(=S)c2c3c(sc2[nH]1)CCC3,85.2
5,N#CCCN1CCN(C2=NC(=O)/C(=C\c3ccc(-c4ccc(Cl)cc4)o3)S2)CC1,-2.8
6,CCOc1ccc(C2c3c(oc4ccccc4c3=O)C(=O)N2c2nc(C)c(C(=O)OC)s2)cc1 (centres unmarked),70.8
7,CCc1c(C#N)c(SCC(=O)OC)nc2c1CCC2,4.16
8,O=[N+]([O-])c1c(NCCO)cc(Cl)c2nonc12,5.66
9,Cc1ccc(-c2nn3c(C4COc5ccccc5O4)nnc3s2)cc1C (centres unmarked),2.89
10,CCn1c(S)nc2c(=O)oc3ccccc3c21,14
11,CCCNC(=O)c1cc2ncc(Br)cn2n1,1.04
12,CC1CC2(C)CC(C(=O)O2)C1C(=O)O (centres unmarked),-1.76
13,Oc1cc(-c2ccccc2)nc2nc(Cc3ccccc3)nn12,0.795
14,O=C(NCc1ccco1)c1ccc(CN2CC(=O)N3CCCCC3C2=O)cc1 (centres unmarked),3.7
15,CC(C)c1ccc(C2C(C#N)=C(N)SC(N)=C2C#N)cc1,46.7
16,Cc1ccccc1C1CC(=O)N2CN(C3CCCCC3)CSC2=C1C#N (centres unmarked),24
17,Cc1csc(NC(=O)C(CCS(C)(=O)=O)N2Cc3ccccc3C2=O)n1 (centres unmarked),0.0322
18,CC12c3ccccc3C(c3ccccc31)C1C(=O)N(c3ccc(Cl)cc3)C(=O)C12 (centres unmarked),-1.59
19,O=C(c1ccccn1)c1conc1C(=O)c1cccs1,1.82
20,O=S(=O)(c1ccccc1)N1CCN(c2ccccc2)CC1,5.09
21,Cc1cc(C(F)(F)F)nn1CC(=O)Nc1sc2c(c1C(N)=O)CCCC2,-1.49
22,COc1ccc(NC(=O)C2=C(C)NC(=O)NC2c2ccc(C)cc2)cc1 (centres unmarked),-2.18
23,CCC1(C)Cc2c(sc3nc(SC)nc(O)c23)CO1 (centres unmarked),8.9

row,SMILES,% Inhibition @ 10 uM [%]
1,N#CC1=C2SCN(Cc3ccccc3)CN2C(=O)CC1c1cccs1 (centres unmarked),40.5
2,CCn1ccnc1C(O)(c1ccccc1)c1ccc(C)cc1 (centres unmarked),4.67
3,COc1cccc(CNC(=O)CNC(=S)N(Cc2ccccc2)Cc2cccnc2)c1,-0.406
4,O=C(NC1CCCCC1)C1CCCN(S(=O)(=O)N2CCCCC2)C1 (centres unmarked),-4.99
5,CC(=O)Nc1ccc(Oc2ccc(NC(C)=O)c(NC(C)=O)c2)cc1,70.7
6,OC(Cn1ccnc1)(c1ccc(F)cc1)c1ccccn1 (centres unmarked),2.62
7,CCc1nnc(NC(=O)CSc2nc(N)nc(SC)c2C#N)s1,-1.68
8,COc1ccc(OC)c(CCNC(=O)c2noc3c2COc2ccccc2-3)c1,59.5
9,COc1cc(CN2CCc3c([nH]c4ccccc34)C2)cc2c1OCO2,-5.11
10,O=C1C(S(=O)c2ccc(Cl)cc2)=C(O)c2cccc3cccc1c23 (centres unmarked),77.5
11,CC(C)CCn1nnc2sc3c(c2c1=O)CCC(C)C3 (centres unmarked),-6.78
12,N#Cc1c2c(c(S)sc1=N)CCCC2,59.6
13,CC1CCCCN1CCNc1ncnc2onc(-c3ccc(Cl)cc3)c12 (centres unmarked),-3.95
14,N#CC1=C2SCN(Cc3ccco3)CN2C(=O)CC1c1cccc(OCc2ccccc2)c1 (centres unmarked),66.7
15,COc1ccc(-c2cc(C(F)(F)F)nc(SCC(=O)N3CCOCC3)n2)cc1,-8.55
16,CC(C)c1ccc(/C=C2/NC(=O)NC2=O)cc1,-1.25
17,Cc1cc2ccccc2n1-c1ccc(C(=O)N2CCCCCC2)s1,3.12
18,CCCCNC(=O)CCc1nc2cccnc2n1Cc1ccccc1,3.96
19,N#CC1=C(N)SC(N)=C(C#N)C1c1ccc(Cl)cc1,50.8
20,CN(C1CCCCC1)S(=O)(=O)c1ccc(C(=O)Nc2nc(-c3ccccn3)cs2)cc1,-1.4
21,CCn1c(=S)[nH]c2sc3c(c2c1=O)CCC3,64.7
22,O=C(O)c1cccc2c1NC(C(=O)O)C1CC=CC21 (centres unmarked),65.6
